Measured values taken from PubChem BioAssay.
The source made the active and inactive calls. No stated cut-off is given here; in the data, active means fold change permeability below about 0.7 or above about 1.3; inactive means in between.

Assay: compounds altering in vitro BBB leakiness – cell-based, FITC-avidin fluorescence, HTS, primary screen (AID 1963498); further: test concentration not given here
Conditions: brain endothelial barrier, actives lie on both sides

Fold change permeability, active:
O=[N+]([O-])c1ccc(CNc2nc(NCc3cccc(C(F)(F)F)c3)nc3nc[nH]c23)cc1 1.3
CC(C)NNC(=O)c1ccncc1 0.6
OCCN1CCN(CCCN2c3ccccc3Sc3ccc(C(F)(F)F)cc32)CC1 1.4
N#C/C(=C1/SC[C@@H](c2ccc(Cl)cc2Cl)S1)n1ccnc1 1.6
CCC(=O)OCC(=O)[C@@]1(OC(=O)CC)[C@H](C)C[C@H]2[C@H]3[C@H]([C@@H](O)C[C@@]21C)[C@@]1(C)C=CC(=O)C=C1C[C@H]3Cl 1.5
CC[N+](CC)(CC)CC(=O)Nc1c(C)cccc1C 1.5
O=C(O)/C=C/c1cnc[nH]1 1.4
Oc1ccc2c(c1)CC[C@H](c1ccccc1)[C@@H]2c1ccc(OCCN2CCCC2)cc1 1.3
N#Cc1c(N2CCCC2)nc(N)c2c(N)nc(N3CCCC3)cc12 1.8
CC1CCN(CC[C@H]2CCCN2S(=O)(=O)c2cccc(O)c2)CC1 0.7
OCc1ccc(-c2nn(Cc3ccccc3)c3ccccc23)o1 2
COc1ccc(OCC2c3cc(OC)c(OC)cc3CCN2C(=O)c2cccc(Cl)c2)cc1 (centres undefined) 1.6
Cc1nc2sccn2c(=O)c1CCN1CCC(=C(c2ccc(F)cc2)c2ccc(F)cc2)CC1 1.9
c1ccc([C@H]2CN3CCSC3=N2)cc1 1.5

Fold change permeability, inactive:
Cc1cccc(-c2[nH]c(Cc3cccc(C(N)=O)c3)nc2-c2ccc3nccnc3c2)n1 0.9
CN1CC[C@]2(CCN3CCc4c(oc5ccccc45)[C@@H]3C2)N(C)C1=O 1.1
O=C(OC12CC3CC(CC(C3)C1)C2)c1ccc(NCc2cc(O)ccc2O)cc1 1
CC(=O)OCC(CCn1cnc2cnc(N)nc21)COC(C)=O 0.9
Cn1c(=O)c2[nH]c(-c3ccc(S(=O)(=O)O)cc3)nc2n(C)c1=O 1
Cc1nc(Nc2cnn(C3CCNCC3)c2)nc2c1N(C)C(=O)c1cc3ccccc3cc1N2C 1
Cc1ccc(S(=O)(=O)NC(=O)NN2CCCCCC2)cc1 1
O=C1NC(c2cccc([N+](=O)[O-])c2)=CCN1c1ccccc1O 0.9
CC1(C)CCC(NC(=O)[C@@H](N)CCC(=O)O)CC1 0.9
C=CCNc1ncnc2ccc(Br)cc12 1.2
CC(=O)OCC(=O)[C@@]1(O)CC[C@H]2[C@@H]3CCC4=CC(=O)CC[C@]4(C)[C@H]3C(=O)C[C@@]21C 0.9
CC12CC3CC(C)(C1)CC(N)(C3)C2 0.8
CC(=O)N[C@@H](Cc1c[nH]c2ccccc12)C(=O)OCc1cc(C(F)(F)F)cc(C(F)(F)F)c1 0.9
CC(=O)c1ccc(S(=O)(=O)NC(=O)NC2CCCCC2)cc1 1.1
Cc1ccc(=O)n(-c2ccccc2)c1 1
CN(C)CCC(c1ccccc1)c1ccccn1 (centres undefined) 1
CN1CCN(C2Cc3ccccc3Sc3ccc(Cl)cc32)CC1 (centres undefined) 1.2
CC(=O)N[C@@H](CS)C(=O)O 1.1
CN(C)C(=O)Oc1cccc([N+](C)(C)C)c1 0.8
NC(=O)c1sc(-c2ccsc2)cc1N 0.9
O=C1CN2Cc3c(ccc(Cl)c3Cl)N=C2N1 1.1
CCCNC(=O)NS(=O)(=O)c1ccc(Cl)cc1 0.9
C[C@H](Cc1ccc(O)c(O)c1)[C@@H](C)Cc1ccc(O)c(O)c1 1
COc1cc2nc(N3CCN(C(=O)c4ccco4)CC3)nc(N)c2cc1OC 1
CCCC(C)NC(=O)c1ccc(Cl)c(Cl)c1 (centres undefined) 1.2
